Source: PubChem (National Center for Advancing Translational Sciences (NCATS))
Shiga inhibitor = inhibitors of Shiga toxin in Vero cells. 290,000 compounds, 9.2% hits. Vero cells, Shiga toxin protein synthesis inhibition reporter. AID 2315. inhibition, % at 38.7 µM; in the data active means inhibition mostly above about 28%, no sharp cut-off; inactive means mostly below about 43%; further: 0% is about no effect
FMDV antiviral = foot and mouth disease virus antiviral activity. FMDV antiviral cell-based qHTS. Potency, µM (series often up to 57.9 µM), for inactives: top-dose activity change, negative = inhibition, usual class: inhibitors. 410,000 compounds, 1.2% hits. AID 1159524; calls by dose curve; tested in HEK293T cells; further: read-out not given here; potency means the concentration at half of the fitted maximal effect; on the % scale 0 is the no-effect control and ±100 the full control effect; nearly all actives have a fitted effect of over 45% in size
Sm TGR inh = inhibitors of Schistosoma mansoni thioredoxin glutathione reductase; Q962Y6; purified TGR, DTNB reduction, TNB absorbance 405 nm; Potency, µM (top dose mostly 114 µM), for the others: at the highest dose activity change, negative = inhibition, hits mostly inhibitors; 360,000 compounds, 3% hits; active means well fitted inhibition curve with a large enough effect; inconclusive means small, poorly fitted or top-dose-only effect; inactive means no such curve, though single readings can be large or run the other way; further: potency means the concentration at half of the fitted maximal effect; on the % scale 0 is the no-effect control and ±100 the full control effect; nearly all actives have a fitted effect of over 60% in size
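Kinetic colorimetric format: TGR-catalysed, NADPH-driven DTNB reduction monitored via TNB absorbance. Enzyme dispensed at 20 nM; compound exposure 15 min at room temperature before reaction start.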
CHX counter = counter-screen for Shiga toxin inhibitors: cycloheximide protein synthesis inhibition | max response, % | 300,000 compounds, 12% hits | cell reporter, cycloheximide protein synthesis inhibition counterscreen; in the data active means max response mostly above about 13%, no sharp cut-off; inactive means mostly below about 14%; further: read at 38.3 µM for the half of the compounds with a filed dose; 0% is about no effect
* = called active by the depositor; ? = inconclusive; / = no result shown; + = active, no number. The list is not random: actives were taken first. Their share in the collection is about 12%.

SMILES | Shiga inhibitor | FMDV antiviral | Sm TGR inh | CHX counter
Cn1c2ccccc2c2c(C(=O)O)cn(C3CCCC3)c(=O)c21 | 3 | -25% | 2% | -3
Cc1ccc(NC(=O)c2cnc(N3CCCC3)nc2C)cc1F | / | -11% | 1% | /
CCNC(=O)c1c(C)oc2ncn(C)c(=O)c12 | / | 0% | -5% | /
COc1ccc(OCCC(=O)N2CCN(C)CC2)cc1 | 3 | -13% | 5% | 5
COc1cc(/C=C(\NC(C)=O)C(=O)NC(C)(C)C)ccc1OC(C)=O | -3 | -9% | -5% | 7
CCOC(=O)Cc1csc(NC(=O)c2cc3ccccc3o2)n1 | 54* | 3% | 4% | 23*
Cc1c(C(=S)Nc2ccccc2)cnn1-c1ccccc1 | 37 | 18% | 11% | 35*
O=C(Nc1ccc(NC(=O)c2ccco2)nc1)c1cccc(F)c1 | 82* | -2% | 3% | 40*
Cc1nnc(NC(=O)CSc2nccn2C)s1 | -5 | -7% | -5% | -1
CCCCCCCc1ccc(-c2ccc(O)cc2)nc1 | 81* | -28% | / | 31*
Cc1ccc(NC(=O)CCC(=O)N2CCSc3ccccc32)cc1 | / | -12% | 1% | /
O=C(Cn1c(=O)nc(-c2ccccc2)c2cc(Cl)ccc21)NCc1ccccc1 | / | 14µM* | 4% | /
Cc1cc(NC(=O)c2coc(=O)c(Br)c2)ccc1C(C)C | 108* | 1µM* | -1% | 95*
Cc1c(NC(=O)COC(=O)c2cc(-c3ccc(-c4ccccc4)cc3)nc3ccccc23)c(=O)n(-c2ccccc2)n1C | 84* | -25% | -1% | 57*
CCC1=NN(C(=O)c2ccc(C)cc2)C(O)(c2ccc(Br)cc2)C1 (stereo not given) | 44* | 3% | -4% | 39*
COc1ccc(-c2ccc(SCC(=O)Nc3cc(C)on3)nn2)cc1OC | 100* | 70% | -13% | 22*
C=CCn1c(O)c(N=NC(=O)CNC(=O)/C=C/c2ccco2)c2ccccc21 | -8 | / | 18µM* | -1
CC(=Nc1ccc(C)c(C)c1)C1=C(O)CCC1=O | 140* | 25% | 4% | 61*
Cc1ccc(-c2nn(-c3ccccc3)cc2/C=N/NC(=O)CSc2nnc(C)n2-c2ccccc2)cc1 | 54* | 19% | 16% | 36*
O=C(c1ccc(Br)o1)N1CCN(Cc2ccccc2Cl)CC1 | / | -2% | ? | 6
CCOc1ccccc1CNCc1cccn1-c1nnc(N2CCN(c3ccccc3)CC2)s1 | / | ? | 5% | /
Cc1sc2nc(CSc3ccc([N+](=O)[O-])cc3)[nH]c(=O)c2c1C | 16 | / | -7% | -2
CC1=C(c2ccc(C)c(C)c2)S(=O)(=O)N(Cc2ccc(C(=O)NCc3cccc(C)c3)cc2)C1=O | / | 1% | 0% | /
CCOCCCNC(=O)c1ccc2c(c1)NC(=O)C(CS(=O)(=O)Cc1ccc(F)cc1Cl)N2 (stereo not given) | / | ? | -19% | /
O=C(NC(=S)Nc1cccc(NC(=O)c2ccccc2Cl)c1)c1cccs1 | 10 | 23% | -29% | 15*
SMILES | Shiga inhibitor | FMDV antiviral | Sm TGR inh | CHX counter
O=C(COC(=O)c1cc(Cl)ccc1O)c1ccc2c(c1)OCO2 | / | 18% | -3% | /
COc1ccc(N(C)C(=O)c2cn(C3CCCCC3)c(=O)c3c2c2ccccc2n3C)cc1 | / | 0% | 5% | /
Cn1ccnc1SCC(=O)Nc1cccc2ccccc12 | 25 | 20% | 4% | 39*
COc1cc(NC(C)=O)ccc1NC(=O)c1cc2ccccc2o1 | 21 | 54% | 6% | 16*
Nc1c(S(=O)(=O)c2ccccc2)c2nc3ccccc3nc2n1CCN1CCOCC1 | -17 | 42% | 6% | -3
O=C(c1ccc(-n2cccc2)cc1)N1CCCCC1 | 49 | 0% | -1% | 26*
O=C(Nc1ccc(Br)cc1)Nc1ccccc1Cl | 103* | 27% | -6% | 68*
Cc1ccc(CC(=O)O/N=C(\N)Cc2ccc([N+](=O)[O-])cc2)cc1 | -9 | 0% | 0% | -3
COCC(=O)N1CCC2(CCCN(Cc3ccc(C#N)cc3)C2)CC1 | / | 2% | / | /
CCOC(=O)c1ccc(N2CCN(c3ccccc3F)CC2)c(NC(=O)Nc2ccc(Cl)c(Cl)c2)c1 | / | 25µM* | 7% | /
CN(C)c1nc(NC2CCC(NC(=O)c3ccc(F)c(F)c3)CC2)nc2ccccc12 (stereo not given) | -2 | / | / | -1
COc1cc(OC)c(NC(=O)C2=C(C)C(=O)OC23CCCCC3)cc1Cl | / | -9% | -3% | /
O=C(NCSc1ccccc1)c1ccccc1 | / | 37% | -1% | /
O=C1NC[C@H](CCCCN2C[C@H](Cc3ccccc3)N(CCC3CCCCC3)C(=O)C2=O)N(CCC2CCCCC2)C1=O | / | 40µM* | / | /
CC(NC(=O)c1cccc(Cn2cc([N+](=O)[O-])cn2)c1)c1ccc(C(C)(C)C)cc1 (stereo not given) | 14 | -8% | 4% | 11
Cn1c2ccccc2c2nnc(SCC(=O)Nc3cccc(O)c3)nc21 | 23 | 15% | 0% | 11*
NC1(C#Cc2ccc3c(=O)c4ccccc4sc3c2)CCCCC1 | / | -19% | / | /
CCOC(=O)c1ccc(NC(=O)CSc2nccn2C)cc1 | 61 | 47% | 0% | 39*
Cc1nnc(-c2ccco2)c2cn(-c3cccc(Br)c3)nc12 | 18 | 22µM* | ? | 44*
CN(Cc1ccco1)C(=O)C(Cc1ccccc1)NS(=O)(=O)c1ccc2c(c1)CCC(=O)N2 (stereo not given) | 13 | 16% | 40µM* | 4
Oc1ccc(-c2nc3ccccn3c2NCc2ccc3c(c2)OCO3)cc1 | 15 | ? | -6% | 25*
O=c1cc(CO)oc(C(Nc2ccccn2)c2ccc(C(F)(F)F)cc2)c1O (stereo not given) | -7 | 9% | 40µM* | -2
CC(C)c1ccc(C(=O)CC2(O)C(=O)N(CN3CCOCC3)c3ccccc32)cc1 (stereo not given) | 64* | 40% | -23% | 39*
COc1cccc(C(=O)Nc2nc(-c3nnn(-c4cccc(Cl)c4C)c3C)ns2)c1 | / | -19% | 10% | /
CCCCC(=O)Nc1ccc(NC(=O)c2cccs2)cn1 | / | 12% | / | /
CC(C)C(=O)Nc1ccc(NC(=O)c2cccc(F)c2)cn1 | 76* | 48% | 0% | 22*
CCCN(Cc1cc2cc(OC)ccc2[nH]c1=O)C(=O)c1ccco1 | -7 | -18% | 40µM* | -1
CCC1(COC(=O)Nc2cccc(Cl)c2)COC1 | 51 | 26% | -30% | 22*
Cc1cccc(Cn2c(SCc3ccc(C(=O)NCc4cccs4)cc3)nc3cccnc32)c1 | / | 0% | -4% | /
